Results: PubChem BioAssay (EPA / NIEHS)
Results filed as inconclusive are left out. The source holds several records for some structures; these can differ, active in one and inactive in another. The source made the active and inactive calls. Rule for the calls, unless noted: active = hit-call score of the fitted dose curve at least 0.9, where 1 is the maximum; inactive = score below 0.9.

How the values were obtained:
[1] = ATG_NFI_CIS: Attagene CIS-FACTORIAL HepG2 Assay for human Nuclear Factor I (NFI) (AID 2282989); conditions: HepG2 cis-regulatory reporter, NFI response element transcription; actives raise or lower the signal
Outline: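 Cells: human liver HepG2, transiently transfected with promoter-regulated reporter transcription units. Exposure 24 h. Detection: fluorescent RT-PCR products separated by capillary electrophoresis, normalised to DMSO negative control.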

[2] = molecular target: Myc proto-oncogene protein (Homo sapiens) (UniProt P01106); test: ATG_Myc_CIS: Attagene CIS-FACTORIAL HepG2 Assay for human Myelocytomatosis (Myc) Proto-Oncogene Transcription Factor (AID 2282990); conditions: HepG2, Attagene cis-reporter transcription factor activity; actives raise or lower the signal
Outline: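 Transiently transfected HepG2 cells bearing cis-promoter reporter units for endogenous transcription factors; 24 h exposure. Reporter mRNA measured by RT-PCR, 6-FAM primer extension, HpaI cut and capillary electrophoresis; bidirectional fit relative to DMSO.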

[3] = ATG_NRF2_ARE_CIS: Attagene CIS-FACTORIAL HepG2 Assay for human Nuclear Factor Erythroid 2 Related Factor 2 (NFR2) response to Antioxidant Response Elements (ARE) (AID 2282992); conditions: HepG2 Attagene ARE/NRF2 reporter, transcription factor activity; actives raise or lower the signal;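 for AC50: reporter mRNA level measured by RT-PCR and capillary electrophoresis fluorescence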
Outline: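 Fluorescence intensity of reporter-specific cDNA fragments, separated by capillary electrophoresis, reflects mRNA induction in transfected HepG2 cells at 24 h. Activity is fitted bidirectionally, DMSO serving as baseline.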

[4] = ATG_Oct_MLP_CIS: Attagene CIS-FACTORIAL HepG2 Assay for human Octamer-Binding Transcription Factor (Oct) (AID 2282993); conditions: HepG2 Attagene cis-factorial Oct reporter, mRNA; actives raise or lower the signal
Outline: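 HepG2, transient MRTU transfection, cis promoter elements; 24 h dosing; RT-PCR/CE fluorescence read-out of reporter mRNA; fit both directions vs DMSO.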

[5] = molecular target: Cellular tumor antigen p53 (Homo sapiens) (UniProt P04637); test: ATG_p53_CIS: Attagene CIS-FACTORIAL HepG2 Assay for human p53 Transcription Factor (AID 2282994); conditions: HepG2 p53 cis-element reporter, Attagene mRNA; actives raise or lower the signal
Outline: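 Transiently transfected HepG2 (multiple cis reporter transcription units); exposure 24 h; reporter RNA via RT-PCR, 6-FAM extension, 2 h HpaI digest at 37 C, CE detection; DMSO baseline.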

[6] = BSK_3C_TissueFactor: BioMAP Diversity Plus: 3C Assay for Tissue Factor Biomarker Activity (AID 2282997); conditions: BioMAP 3C HUVEC, tissue factor biomarker readout; actives raise or lower the signal
Outline: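 After a 24 h chemical exposure of primary human umbilical vein endothelial cells, Tissue Factor levels were quantified by ELISA.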

[7] = BSK_3C_uPAR: BioMAP Diversity Plus: 3C Assay for Urokinase-type plasminogen activator receptor (uPAR) Biomarker Activity (AID 2282998); conditions: BioMAP 3C HUVEC, uPAR biomarker ELISA; actives raise or lower the signal
Outline: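 A multiplexed primary-cell system built on human umbilical vein endothelium was used, with chemical present for 24 h before reading. Cell-surface uPAR was detected by ELISA; signal change in either direction counted against DMSO.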

[8] = BSK_3C_VCAM1: BioMAP Diversity Plus: 3C Assay for Vascular cell adhesion molecule 1 (VCAM1) Biomarker Activity (AID 2282999); conditions: BioMAP 3C HUVEC, VCAM1 ELISA, cytokine-stimulated; actives raise or lower the signal
Outline: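 HUVEC primary cells, 24 h compound exposure; VCAM-1 by ELISA; gain/loss of signal fitted bidirectionally vs DMSO baseline.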

[9] = BSK_4H_Eotaxin3: BioMAP Diversity Plus: 4H Assay for Eotaxin 3 Biomarker Activity (AID 2283000); conditions: primary human endothelial cells (HUVEC); actives raise or lower the signal
Outline: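 Chemicals were added to human umbilical vein endothelium cultures, and Eotaxin-3 was quantified by ELISA at 24 h. Values were derived by bidirectional fitting with DMSO serving as negative control and activity baseline.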

[10] = molecular target: human Peroxisome Proliferator-activated Receptor delta (PPARd), PPARD (gene 5467) (UniProt Q03181); test: ATG_PPARd_TRANS: Attagene TRANS-FACTORIAL HepG2 Assay for human Peroxisome Proliferator-activated Receptor delta (PPARd) (AID 2283002; active = hit-call score of the fitted dose curve at least 0.9, where 1 is the maximum)
Outline: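 HepG2 cells transiently transfected with GAL4-UAS multiplexed reporter units driven by exogenous chimeric NR-GAL4 proteins; 24 h compound exposure. Reporter mRNA measured by RT-PCR, 6-FAM primer extension, HpaI digestion and capillary electrophoresis; gain of signal fitted relative to DMSO.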

[11] = read-out: Intercellular Adhesion Molecule 1 (ICAM1), ICAM1 (gene 3383); test: BSK_3C_ICAM1: BioMAP Diversity Plus: 3C Assay for Intercellular Adhesion Molecule 1 (ICAM1) Biomarker Activity (AID 2283003); conditions: primary human endothelial cells (HUVEC); actives raise or lower the signal
Outline: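 ELISA read-out of ICAM-1; HUVEC (primary human), 3C system, 24 h post-dosing; bidirectional fit vs DMSO baseline.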

[12] = molecular target: Retinoic acid receptor alpha (Homo sapiens) (UniProt P10276); test: ATG_RARa_TRANS: Attagene TRANS-FACTORIAL HepG2 Assay for human Retinoic Acid Receptor alpha (RARa) (AID 2283005; active = hit-call score of the fitted dose curve at least 0.9, where 1 is the maximum)
Outline: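 HepG2 transiently transfected with multiplex GAL4-UAS reporter units including a human RARa–GAL4 chimera; 24 h compound exposure. Reporter mRNA quantified by RT-PCR, 6-FAM labeling and capillary electrophoresis; gain of signal versus DMSO.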

[13] = BSK_3C_Proliferation: Cell Proliferation Assessment in the BioMAP Diversity Plus: 3C Assay (AID 2283006); conditions: primary human endothelial cells (HUVEC);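 for AC50: potency may reflect either rise or fall in cell number versus DMSO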
Outline: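 HUVEC, sub-confluent; 48 h chemical exposure; 10% TCA fix, 0.1% SRB stain, A560 total protein. Gain or loss of signal fitted both directions vs DMSO control.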

[14] = molecular target: Peroxisome proliferator-activated receptor gamma (Homo sapiens) (UniProt P37231); test: ATG_PPARg_TRANS: Attagene TRANS-FACTORIAL HepG2 Assay for human Peroxisome Proliferator-activated Receptor-gamma (PPARg) (AID 2283007; active = hit-call score of the fitted dose curve at least 0.9, where 1 is the maximum)
Outline: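 A TRANS-format multiplexed reporter assay measures activity of an exogenous chimeric NR-Gal4 protein in HepG2 cells. After 24 h of chemical exposure, reporter transcripts are amplified, fluorescently labelled and sized by capillary electrophoresis, with gain of signal scored against DMSO.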

[15] = molecular target: Nuclear receptor subfamily 1 group I member 2 (Homo sapiens) (UniProt O75469); test: ATG_PXR_TRANS: Attagene TRANS-FACTORIAL HepG2 Assay for human Pregnane X Receptor (PXR) (AID 2283008; active = hit-call score of the fitted dose curve at least 0.9, where 1 is the maximum)
Outline: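 Transient HepG2 transfectants carrying multiplexed reporter transcription units; PXR activity read through a Gal4 chimera. 24 h exposure. RT-PCR/CE fluorescence; upward curve fit referenced to DMSO.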

[16] = molecular target: human Retinoic Acid Receptor gamma (RARg), RARG (gene 5916) (UniProt P13631); test: ATG_RARg_TRANS: Attagene TRANS-FACTORIAL HepG2 Assay for human Retinoic Acid Receptor gamma (RARg) (AID 2283009; active = hit-call score of the fitted dose curve at least 0.9, where 1 is the maximum)
Outline: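 Readout: reporter transcript levels via RT-PCR, 6-FAM primer-extension labelling, HpaI digestion and capillary electrophoresis. Cells: HepG2 carrying transfected RARg-GAL4 chimera plus UAS reporter set. Dosing 24 h; DMSO negative control.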

[17] = molecular target: human Retinoic Acid Receptor beta (RARb), RARB (gene 5915) (UniProt P10826); test: ATG_RARb_TRANS: Attagene TRANS-FACTORIAL HepG2 Assay for human Retinoic Acid Receptor beta (AID 2283004; active = hit-call score of the fitted dose curve at least 0.9, where 1 is the maximum)
Outline: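 Transient transfection of HepG2 with multiple reporter units → chemical dosing, 24 h → total RNA isolation → RT with oligo(dT) → reporter-specific PCR, 6-FAM primer extension, HpaI digest → capillary electrophoresis. Positive direction vs DMSO control.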

[18] = ATG_NF_kB_CIS: Attagene CIS-FACTORIAL HepG2 Assay for human Nuclear Factor Kappa B (NF-kB) (AID 2282991); conditions: HepG2 Attagene cis-factorial NF-kB reporter mRNA; actives raise or lower the signal
Outline: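 Endogenous transcription factor activity in HepG2 was captured via cis-regulated reporter constructs; after 24 h dosing, reporter mRNA was reverse-transcribed, amplified, fluorescently labelled and sized by capillary electrophoresis, with activity fitted bidirectionally relative to DMSO.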

[19] = molecular target: human RAR-related Orphan Receptor beta (RORb), RORB (gene 6096) (UniProt Q92753); test: ATG_RORb_TRANS: Attagene TRANS-FACTORIAL HepG2 Assay for human RAR-related Orphan Receptor beta (RORb) (AID 2283010; active = hit-call score of the fitted dose curve at least 0.9, where 1 is the maximum)
Outline: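 HepG2, transient MRTU transfection (GAL4-UAS reporters, exogenous NR-Gal4 chimeras); 24 h compound exposure; total RNA → RT-PCR → 6-FAM primer extension → HpaI digest → CE fluorescence. Positive direction vs DMSO baseline.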

Measured: AC50

Nuclear receptor subfamily 1 group I member 2 (Homo sapiens), sequence (O75469 whole entry, looked up, the tested form may be a part): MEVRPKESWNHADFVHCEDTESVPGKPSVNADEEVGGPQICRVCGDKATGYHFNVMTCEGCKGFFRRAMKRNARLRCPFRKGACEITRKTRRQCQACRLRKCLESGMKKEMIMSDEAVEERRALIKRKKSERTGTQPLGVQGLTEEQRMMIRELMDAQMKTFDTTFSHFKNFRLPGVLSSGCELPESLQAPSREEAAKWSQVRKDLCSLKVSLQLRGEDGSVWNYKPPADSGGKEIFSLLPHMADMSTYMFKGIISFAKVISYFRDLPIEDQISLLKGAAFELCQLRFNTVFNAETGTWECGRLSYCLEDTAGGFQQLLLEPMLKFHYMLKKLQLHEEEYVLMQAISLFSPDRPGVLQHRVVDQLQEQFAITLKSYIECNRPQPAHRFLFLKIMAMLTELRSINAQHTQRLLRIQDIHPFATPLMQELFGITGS
Peroxisome proliferator-activated receptor gamma (Homo sapiens), sequence (P37231 whole entry, looked up, the tested form may be a part): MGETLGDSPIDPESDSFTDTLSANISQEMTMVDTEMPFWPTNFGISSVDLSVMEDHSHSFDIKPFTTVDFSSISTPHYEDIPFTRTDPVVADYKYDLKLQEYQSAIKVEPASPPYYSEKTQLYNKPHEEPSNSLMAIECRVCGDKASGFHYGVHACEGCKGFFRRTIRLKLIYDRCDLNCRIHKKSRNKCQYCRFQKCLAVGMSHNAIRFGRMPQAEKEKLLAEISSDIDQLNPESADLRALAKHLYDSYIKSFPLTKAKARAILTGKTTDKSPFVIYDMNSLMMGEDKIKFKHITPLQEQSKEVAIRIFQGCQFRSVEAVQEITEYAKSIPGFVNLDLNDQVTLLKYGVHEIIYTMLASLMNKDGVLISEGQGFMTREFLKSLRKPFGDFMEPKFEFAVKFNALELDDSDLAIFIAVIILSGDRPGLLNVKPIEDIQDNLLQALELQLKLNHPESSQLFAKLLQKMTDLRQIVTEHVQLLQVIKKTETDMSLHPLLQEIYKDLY
Cellular tumor antigen p53 (Homo sapiens), sequence (P04637 whole entry, looked up): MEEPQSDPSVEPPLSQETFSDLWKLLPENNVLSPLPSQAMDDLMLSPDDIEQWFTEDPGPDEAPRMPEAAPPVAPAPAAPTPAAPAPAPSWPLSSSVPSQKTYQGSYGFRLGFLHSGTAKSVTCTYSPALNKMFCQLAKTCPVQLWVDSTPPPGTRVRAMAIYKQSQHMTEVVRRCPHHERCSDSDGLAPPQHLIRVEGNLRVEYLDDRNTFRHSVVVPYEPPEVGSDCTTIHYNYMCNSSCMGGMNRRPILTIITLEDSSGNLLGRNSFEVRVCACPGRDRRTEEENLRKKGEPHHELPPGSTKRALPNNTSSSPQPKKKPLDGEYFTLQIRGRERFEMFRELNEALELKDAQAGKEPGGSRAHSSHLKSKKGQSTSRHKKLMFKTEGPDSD
human RAR-related Orphan Receptor beta (RORb), RORB (gene 6096), sequence (Q92753 whole entry, looked up, the tested form may be a part): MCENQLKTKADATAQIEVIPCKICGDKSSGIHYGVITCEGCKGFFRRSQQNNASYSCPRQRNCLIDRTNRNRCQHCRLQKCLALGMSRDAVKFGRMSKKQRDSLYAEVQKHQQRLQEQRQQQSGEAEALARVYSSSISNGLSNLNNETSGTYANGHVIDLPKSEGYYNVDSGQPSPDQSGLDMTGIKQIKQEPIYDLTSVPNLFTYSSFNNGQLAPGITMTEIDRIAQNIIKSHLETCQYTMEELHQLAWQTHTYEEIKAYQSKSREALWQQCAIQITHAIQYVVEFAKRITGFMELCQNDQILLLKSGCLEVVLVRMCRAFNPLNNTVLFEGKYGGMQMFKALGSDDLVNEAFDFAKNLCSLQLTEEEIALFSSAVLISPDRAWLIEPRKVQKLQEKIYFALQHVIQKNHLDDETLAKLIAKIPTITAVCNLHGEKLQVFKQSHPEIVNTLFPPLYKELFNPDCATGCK
human Retinoic Acid Receptor beta (RARb), RARB (gene 5915), sequence (P10826 whole entry, looked up): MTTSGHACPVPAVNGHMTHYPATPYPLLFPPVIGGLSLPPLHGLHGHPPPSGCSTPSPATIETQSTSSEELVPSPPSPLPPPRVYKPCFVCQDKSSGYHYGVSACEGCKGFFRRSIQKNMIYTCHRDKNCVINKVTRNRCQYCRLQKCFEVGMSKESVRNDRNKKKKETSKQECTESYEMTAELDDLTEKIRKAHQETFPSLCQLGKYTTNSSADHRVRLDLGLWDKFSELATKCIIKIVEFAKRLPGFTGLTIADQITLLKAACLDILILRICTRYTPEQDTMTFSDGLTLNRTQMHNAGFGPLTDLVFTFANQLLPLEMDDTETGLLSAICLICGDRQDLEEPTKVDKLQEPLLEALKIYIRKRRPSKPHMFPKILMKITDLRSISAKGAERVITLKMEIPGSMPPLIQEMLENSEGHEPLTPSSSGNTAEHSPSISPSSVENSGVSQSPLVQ
Myc proto-oncogene protein (Homo sapiens), sequence (P01106 whole entry, looked up): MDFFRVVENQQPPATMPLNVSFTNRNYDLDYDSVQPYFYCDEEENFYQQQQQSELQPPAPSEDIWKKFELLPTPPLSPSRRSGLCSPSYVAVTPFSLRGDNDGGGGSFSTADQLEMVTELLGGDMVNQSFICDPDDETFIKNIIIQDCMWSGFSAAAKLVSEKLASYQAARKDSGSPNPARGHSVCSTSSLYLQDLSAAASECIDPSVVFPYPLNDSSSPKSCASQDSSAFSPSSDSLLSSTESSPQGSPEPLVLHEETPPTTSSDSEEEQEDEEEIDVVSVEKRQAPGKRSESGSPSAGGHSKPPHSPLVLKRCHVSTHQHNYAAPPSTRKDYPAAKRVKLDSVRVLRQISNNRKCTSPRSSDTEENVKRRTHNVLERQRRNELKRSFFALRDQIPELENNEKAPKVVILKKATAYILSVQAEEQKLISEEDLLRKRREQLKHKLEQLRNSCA
human Retinoic Acid Receptor gamma (RARg), RARG (gene 5916), sequence (P13631 whole entry, looked up, the tested form may be a part): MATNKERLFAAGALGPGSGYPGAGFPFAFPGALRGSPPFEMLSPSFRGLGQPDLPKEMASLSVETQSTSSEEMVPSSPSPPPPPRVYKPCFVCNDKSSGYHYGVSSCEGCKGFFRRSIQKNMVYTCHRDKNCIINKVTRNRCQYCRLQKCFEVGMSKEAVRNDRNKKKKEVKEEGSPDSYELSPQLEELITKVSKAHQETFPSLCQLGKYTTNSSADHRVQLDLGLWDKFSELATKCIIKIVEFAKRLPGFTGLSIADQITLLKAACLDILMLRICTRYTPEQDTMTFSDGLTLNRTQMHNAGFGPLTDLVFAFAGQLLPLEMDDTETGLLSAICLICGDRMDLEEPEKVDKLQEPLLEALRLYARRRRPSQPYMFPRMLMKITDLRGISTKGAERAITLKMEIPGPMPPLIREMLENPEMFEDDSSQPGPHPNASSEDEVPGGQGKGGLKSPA
Retinoic acid receptor alpha (Homo sapiens), sequence (P10276 whole entry, looked up, the tested form may be a part): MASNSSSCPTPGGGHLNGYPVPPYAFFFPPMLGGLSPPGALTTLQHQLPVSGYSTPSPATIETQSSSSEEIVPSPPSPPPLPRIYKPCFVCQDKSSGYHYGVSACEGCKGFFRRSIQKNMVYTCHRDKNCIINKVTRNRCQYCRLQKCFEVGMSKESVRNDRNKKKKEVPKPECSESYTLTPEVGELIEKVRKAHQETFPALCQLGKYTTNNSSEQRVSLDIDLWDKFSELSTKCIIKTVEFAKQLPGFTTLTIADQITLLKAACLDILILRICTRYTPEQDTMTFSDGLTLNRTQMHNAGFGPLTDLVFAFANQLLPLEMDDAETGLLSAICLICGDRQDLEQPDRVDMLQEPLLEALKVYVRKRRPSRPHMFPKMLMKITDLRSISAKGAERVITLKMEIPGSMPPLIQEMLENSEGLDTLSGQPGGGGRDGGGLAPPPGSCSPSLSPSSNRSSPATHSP
human Peroxisome Proliferator-activated Receptor delta (PPARd), PPARD (gene 5467), sequence (Q03181 whole entry, looked up, the tested form may be a part): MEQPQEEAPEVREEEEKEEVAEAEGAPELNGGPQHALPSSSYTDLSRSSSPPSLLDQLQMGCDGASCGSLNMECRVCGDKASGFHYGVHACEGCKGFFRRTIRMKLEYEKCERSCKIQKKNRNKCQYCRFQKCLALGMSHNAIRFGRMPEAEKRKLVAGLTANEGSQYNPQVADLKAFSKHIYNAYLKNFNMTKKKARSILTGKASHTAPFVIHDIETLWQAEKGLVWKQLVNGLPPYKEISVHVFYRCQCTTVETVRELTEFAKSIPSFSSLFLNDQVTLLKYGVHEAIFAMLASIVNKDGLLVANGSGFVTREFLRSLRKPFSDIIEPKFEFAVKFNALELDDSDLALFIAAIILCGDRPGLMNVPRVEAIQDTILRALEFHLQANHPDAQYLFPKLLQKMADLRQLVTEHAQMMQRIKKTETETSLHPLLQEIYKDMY

Cc1cc(C2CC2)nc(Nc2ccccc2)n1
active: [1] 29.3 µM | [3] 13 µM | [4] 15.7 µM | [9] 9.49 µM | [13] 15.8 µM | [14] 50 µM
not listed: [17] | [18] | [19]
inactive: all other assays above

CCc1cnc(C2=NC(C)(C(C)C)C(=O)N2)c(C(=O)O)c1 (stereo unspecified)
not listed: [5] | [10] | [12] | [15] | [16] | [18] | [19]
inactive: all other assays above

CSc1nc(NC(C)C)nc(NC(C)C)n1
active: [3] 10 µM | [14] 47.6 µM | [15] 18.4 µM
not listed: [10] | [18] | [19]
inactive: all other assays above

CCc1cccc(C)c1N(C(=O)CCl)C(C)COC (stereo unspecified)
active: [3] 5.18 µM | [4] 14.2 µM | [14] 13.5 µM
not listed: [10] | [12] | [16] | [19]
inactive: all other assays above

CCCSP(=O)(OCC)SCCC
active: [3] 40.9 µM
not listed: [5] | [10] | [18]
inactive: all other assays above

Cc1ccn2nc(S(=O)(=O)Nc3c(F)cccc3F)nc2n1
not listed: [5] | [10] | [12] | [17] | [18]
inactive: all other assays above

CN(C)[C@@H]1C(=O)C(C(N)=O)=C(O)[C@@]2(O)C(=O)C3=C(O)c4c(O)cccc4[C@@](C)(O)[C@H]3[C@H](O)[C@@H]12
inactive: [1] | [2] | [3] | [4] | [6] | [7] | [8] | [9] | [11] | [13] | [14] | [15] | [19]
active: [3] 20.8 µM | [4] 13.6 µM | [9] 33 µM | [13] 20 µM

Cc1nn(-c2cc(NS(C)(=O)=O)c(Cl)cc2Cl)c(=O)n1C(F)F
active: [14] 28 µM | [15] 28.9 µM
not listed: [12] | [16] | [17] | [18]
inactive: all other assays above
